# Test results from PubChem BioAssay.
# Records with an inconclusive call do not appear. The source made the active and inactive calls.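 How the source made its calls, unless noted: active means GFP response, as percent of the DMSO control, above the screen-wide mean plus 3 SD, about 139; inconclusive means no response measured because the compound's own fluorescence interfered; inactive means the rest.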
# How the values were obtained:
# [1] = yeast TOR pathway RPL19A-GFP modulators, primary screen, cell-based, S. cerevisiae, multiplex flow cytometry (AID 1862; in the data active means percent of DMSO control GFP below about 86%;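 further: lower values mimic rapamycin by blocking the RPL19A rise seen in DMSO cells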); conditions: S. cerevisiae RPL19A-GFP strain, flow cytometry fluorescence, 3 h; at 10 µM; stronger effect = lower value
# [2] = modulators of MEP2-GFP levels in yeast, primary screen, S. cerevisiae, multiplex flow cytometry (AID 1867);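 further: median GFP channel fluorescence of barcode-gated MEP2-GFP cells measured by flow cytometry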; conditions: S. cerevisiae MEP2-GFP strain, 3 h, at 10 µM, stronger effect = higher value, 100% means same as DMSO wells
# [3] = modulators of CIT2-GFP expression in yeast, primary screen, S. cerevisiae, GFP fusion, multiplex flow cytometry (AID 1870;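 active means percent response above a set limit, the screen-wide mean plus 3 SD, cut at about 130% in these data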;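 further: barcoded CIT2-GFP strain pooled with four other GFP strains with rapamycin as positive control; median GFP fluorescence per well over plate mean of DMSO wells so 100% = DMSO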); conditions: 3 h, at 10 µM, stronger effect = higher value
# [4] = modulators of LAP4-GFP expression in yeast, primary screen, S. cerevisiae, multiplex flow cytometry (AID 1873;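 active means GFP signal, as percent of the solvent control, above the screen mean plus 3 SD, about 149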); conditions: 3 h, at 10 µM, stronger effect = higher value
# [5] = modulators of AGP1-GFP expression in yeast TOR pathway, primary screen, cell-based, multiplex flow cytometry, S. cerevisiae (AID 1887;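 active means GFP signal above the screen-wide mean plus 3 SD, that is over about 124.5% of the solvent control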;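 further: AGP1-GFP fusion strain of S. cerevisiae within a five-strain barcoded multiplex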); conditions: 3 h, at 10 µM, stronger effect = higher value
# [6] = inhibitors of CD8+ T cell-vesicle binding, pilot screen, LFA-1/ICAM-1 modulator project, MLPCN validation set, flow cytometry (AID 2523;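 active means response below a set limit, under 55% cells CD8-positive and vesicle-bound, and CD8 cells' 90th-percentile brightness under 279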;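 on vesicle binding response: mean PE anti-B7-1 fluorescence of CD8+ cells relative to row control; 100% = QL9-loaded vesicles with DMSO vehicle in the same plate row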); conditions: 2C mouse CD8+ T cells, at 7 µM, stronger effect = lower value; double positive events: measured here: CD8+/vesicle+ event percentage
# [7] = molecular target: Integrin beta-1 (Homo sapiens) + Integrin alpha-4 (Homo sapiens) (UniProt P13612+P05556); test: inhibition of HUTS-21 binding to VLA-4, pilot screen, VLA-4 allosteric modulator project, U937 cells, HUTS-21 mAb, flow cytometry, validation set (AID 2674;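 active means inhibition above 50%, about 3 SD of the validation set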;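 further: antibody binding induced by the VLA-4 ligand LDV present at three times its Kd; 0% = LDV ligand with antibody and no compound and 100% = antibody without LDV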); conditions: HUTS-21 LIBS mAb binding, at 6.7 µM, stronger effect = higher value, binding induced by LDV ligand
# [8] = superoxide lowering in aged yeast cells, pilot screen, validation compound set (AID 2706;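 active means superoxide response below 65% of plate, a cut near 3 SD across the whole screen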;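 further: yeast exposed to compound for one week at 30 degrees C before staining; 100% = mean of all compound wells on the same plate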); conditions: S. cerevisiae aging, superoxide DHE fluorescence; at 10 µM; stronger effect = lower value
# [9] = molecular target: Beta-adrenergic receptor kinase 1 (Homo sapiens) (UniProt P25098); test: GRK2 binders displacing RNA aptamer, biochemical, validation, human GRK2, bead flow cytometry (AID 488806;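 active means aptamer binding inhibition above 30%, about 3 SD of noise from non-fluorescent compounds; inactive means inhibition at or below 30%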); conditions: bead-bound GRK2, FAM-aptamer displacement, at 10 µM, stronger effect = higher value
# [10] = molecular target: Beta-2 adrenergic receptor (Homo sapiens) (UniProt P07550); test: beta2AR agonists driving receptor internalization, pilot screen, cell-based, FAP fluorogen, flow cytometry, validation set (AID 504459;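 active means percent response above 42, roughly 3 SD of non-fluorescent test compounds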;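 further: agonist-driven loss of surface beta2AR via internalization measured by FAP dye flow cytometry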); conditions: Am2.2-beta2AR cells, FAP surface receptor flow cytometry; at 10 µM; stronger effect = higher value
# [11] = molecular target: AP-2 complex subunit beta (Homo sapiens) (UniProt P63010); test: inhibitors of arrestin peptide binding to AP2, pilot screen, biochemical, validation set, GST-AP2 beads, flow cytometry (AID 504541;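 active means inhibition above 54%, about 3 SD of non-fluorescent compounds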;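 further: AP2 carries R879A mutation and is captured from E. coli lysate; bead-bound FITC arrestin peptide fluorescence measuring arrestin peptide binding to AP2; 0% = DMSO wells and 100% = excess unlabeled arrestin peptide control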); conditions: FITC arrestin peptide, at 10 µM, stronger effect = higher value, AP2 beta2 appendage fragment, R879A mutant
# [12] = yeast V-ATPase proton transport modulators, S. cerevisiae, pHLuorin, HTS validation (AID 504600; in the data active means response above about 15%;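 further: plate controls were DMSO for no effect and reference compound for full effect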); conditions: S. cerevisiae pHLuorin cytosolic pH, at 10 µM, stronger effect = higher value
# [13] = system: anti-desmoglein-3 scFv antibody binding to human DSG3; test: inhibitors of anti-DSG3 scFv binding to DSG3, pilot screen, biochemical, validation compound set, bead-based, flow cytometry (AID 588368;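 active means binding below the plate cutoff, the plate median minus 3 SD, with a reading above zero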;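 further: signal is the median channel fluorescence of bead-bound GFP antibody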); conditions: Protein G beads, DSG3-Fc, scFv-GFP binding, at 10 µM, stronger effect = lower value
# [14] = inhibitors of fungal efflux pumps CDR1, CDR2, MDR1, pilot screen, validation compound set, multiplex, phenotypic (AID 588506;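 active means efflux inhibition above 0.42, the validation set average plus 4 SD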;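 further: Nile Red retained in cells so higher fluorescence means more efflux inhibition; 0 = negative control wells and 1 = enniatin B 25 µM full block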); conditions: S. cerevisiae pump-expressing triplex, Nile Red efflux flow cytometry; at 10 µM; stronger effect = higher value; the pumps come from Candida albicans
# [15] = molecular target: ATP-binding cassette sub-family B member 6 (Homo sapiens) (UniProt Q9NP58); test: ABCB6 transporter inhibitors, pilot screen, K562-ABCB6 cells, flow cytometry, validation set (AID 588550;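 active means inhibition above the screen-wide mean plus 3 SD, about 51%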;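 further: 0% = DMSO wells and 100% = benzethonium chloride 70 µM positive control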); conditions: K562-ABCB6 porphyrin accumulation, 1 h, at 10 µM, stronger effect = higher value
# [16] = promoters of myeloid differentiation in arrested cells, primary screen, cell-based, GFP/MAC1 double positive, flow cytometry, validation set (AID 588685;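 active means differentiation response of at least 50%, scaled between solvent and reference control, from cells with both markers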;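 further: compound exposure lasts four days before antibody staining and flow analysis; 0% = DMSO wells and 100% = 5 µM fulvestrant positive control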); conditions: ER-HoxA9 marrow cells, stronger effect = higher value, normalized: vehicle 0, fulvestrant 100
# Sequence of Beta-2 adrenergic receptor (Homo sapiens) (P07550 whole entry, looked up): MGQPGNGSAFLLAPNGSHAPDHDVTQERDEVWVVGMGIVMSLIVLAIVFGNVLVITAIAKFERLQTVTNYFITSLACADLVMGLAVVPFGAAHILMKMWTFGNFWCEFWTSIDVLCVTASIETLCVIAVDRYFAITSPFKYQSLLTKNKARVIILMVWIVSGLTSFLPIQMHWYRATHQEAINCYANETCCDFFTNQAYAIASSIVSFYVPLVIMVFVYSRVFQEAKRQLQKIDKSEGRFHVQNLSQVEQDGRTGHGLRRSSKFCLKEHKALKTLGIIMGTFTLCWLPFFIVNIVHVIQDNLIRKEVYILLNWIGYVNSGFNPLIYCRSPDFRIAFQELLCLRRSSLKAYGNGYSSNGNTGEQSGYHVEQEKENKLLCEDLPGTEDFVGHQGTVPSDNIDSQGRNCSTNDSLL
# Sequence of ATP-binding cassette sub-family B member 6 (Homo sapiens) (Q9NP58 whole entry, looked up): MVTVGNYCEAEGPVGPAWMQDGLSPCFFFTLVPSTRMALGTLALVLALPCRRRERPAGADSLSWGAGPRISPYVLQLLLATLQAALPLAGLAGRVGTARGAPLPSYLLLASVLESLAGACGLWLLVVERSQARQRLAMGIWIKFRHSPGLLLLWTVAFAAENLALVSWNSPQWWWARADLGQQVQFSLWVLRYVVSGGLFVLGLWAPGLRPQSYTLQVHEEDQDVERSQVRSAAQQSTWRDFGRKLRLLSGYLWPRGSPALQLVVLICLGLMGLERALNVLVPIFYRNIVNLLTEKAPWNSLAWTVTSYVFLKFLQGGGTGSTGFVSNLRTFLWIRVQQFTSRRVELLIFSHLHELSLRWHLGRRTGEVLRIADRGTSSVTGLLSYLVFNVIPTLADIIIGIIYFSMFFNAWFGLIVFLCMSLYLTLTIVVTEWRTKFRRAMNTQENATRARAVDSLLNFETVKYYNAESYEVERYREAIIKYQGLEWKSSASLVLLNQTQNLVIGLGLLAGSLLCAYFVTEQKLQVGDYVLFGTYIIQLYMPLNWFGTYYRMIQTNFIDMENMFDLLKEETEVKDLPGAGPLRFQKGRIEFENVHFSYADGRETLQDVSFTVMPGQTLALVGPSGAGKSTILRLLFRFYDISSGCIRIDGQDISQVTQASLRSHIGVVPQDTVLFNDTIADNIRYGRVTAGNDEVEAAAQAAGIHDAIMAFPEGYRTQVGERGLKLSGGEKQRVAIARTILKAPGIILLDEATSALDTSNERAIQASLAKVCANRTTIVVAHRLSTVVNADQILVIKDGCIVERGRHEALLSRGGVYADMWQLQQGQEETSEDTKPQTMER
# Sequence of Integrin beta-1 (Homo sapiens) + Integrin alpha-4 (Homo sapiens) (P05556 whole entry, looked up): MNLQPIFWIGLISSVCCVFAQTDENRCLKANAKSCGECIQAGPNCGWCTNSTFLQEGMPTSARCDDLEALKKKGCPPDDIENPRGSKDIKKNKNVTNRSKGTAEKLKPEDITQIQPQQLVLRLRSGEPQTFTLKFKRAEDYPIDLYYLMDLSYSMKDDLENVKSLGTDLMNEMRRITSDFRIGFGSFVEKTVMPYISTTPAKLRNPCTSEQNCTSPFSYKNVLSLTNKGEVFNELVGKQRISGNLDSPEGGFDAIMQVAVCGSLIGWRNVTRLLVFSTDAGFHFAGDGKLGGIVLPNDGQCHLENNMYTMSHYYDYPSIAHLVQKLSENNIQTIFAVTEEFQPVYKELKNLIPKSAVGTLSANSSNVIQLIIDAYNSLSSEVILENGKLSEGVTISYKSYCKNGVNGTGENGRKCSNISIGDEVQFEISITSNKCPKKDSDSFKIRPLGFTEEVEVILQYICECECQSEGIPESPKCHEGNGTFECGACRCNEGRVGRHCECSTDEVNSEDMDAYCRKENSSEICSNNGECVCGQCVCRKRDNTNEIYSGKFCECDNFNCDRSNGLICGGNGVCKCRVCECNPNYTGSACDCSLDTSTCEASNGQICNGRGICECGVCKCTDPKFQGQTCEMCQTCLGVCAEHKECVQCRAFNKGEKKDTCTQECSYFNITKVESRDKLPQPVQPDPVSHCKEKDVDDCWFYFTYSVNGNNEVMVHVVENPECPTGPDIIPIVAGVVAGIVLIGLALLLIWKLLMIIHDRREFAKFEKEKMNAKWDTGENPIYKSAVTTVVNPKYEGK
# Sequence of Integrin beta-1 (Homo sapiens) + Integrin alpha-4 (Homo sapiens) (P13612 whole entry, looked up): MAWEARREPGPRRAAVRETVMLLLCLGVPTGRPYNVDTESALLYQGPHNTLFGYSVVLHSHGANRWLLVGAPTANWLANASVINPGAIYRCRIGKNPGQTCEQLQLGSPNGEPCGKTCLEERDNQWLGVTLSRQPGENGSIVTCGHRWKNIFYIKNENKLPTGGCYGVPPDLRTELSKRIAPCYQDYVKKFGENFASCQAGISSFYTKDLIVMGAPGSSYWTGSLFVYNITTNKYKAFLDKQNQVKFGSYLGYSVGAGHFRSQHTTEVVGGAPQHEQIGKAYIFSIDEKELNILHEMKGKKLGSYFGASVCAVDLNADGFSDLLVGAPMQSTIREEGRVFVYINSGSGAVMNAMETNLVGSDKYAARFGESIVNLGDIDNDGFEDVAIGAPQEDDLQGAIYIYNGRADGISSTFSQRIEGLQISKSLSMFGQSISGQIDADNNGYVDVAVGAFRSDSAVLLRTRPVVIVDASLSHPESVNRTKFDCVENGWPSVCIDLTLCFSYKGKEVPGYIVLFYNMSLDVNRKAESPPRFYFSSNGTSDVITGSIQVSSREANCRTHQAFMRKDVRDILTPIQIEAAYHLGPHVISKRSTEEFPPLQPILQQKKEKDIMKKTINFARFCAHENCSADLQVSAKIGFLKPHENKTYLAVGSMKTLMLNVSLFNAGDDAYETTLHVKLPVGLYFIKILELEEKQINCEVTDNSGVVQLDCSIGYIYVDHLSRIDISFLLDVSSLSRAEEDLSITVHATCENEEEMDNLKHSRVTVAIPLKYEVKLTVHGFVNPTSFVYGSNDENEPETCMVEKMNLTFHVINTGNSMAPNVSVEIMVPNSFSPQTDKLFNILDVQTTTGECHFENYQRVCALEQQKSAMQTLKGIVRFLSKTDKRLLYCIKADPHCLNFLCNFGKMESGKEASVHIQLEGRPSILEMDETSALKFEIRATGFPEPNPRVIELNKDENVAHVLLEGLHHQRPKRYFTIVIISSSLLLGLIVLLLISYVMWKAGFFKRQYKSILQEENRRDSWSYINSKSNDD
# Sequence of AP-2 complex subunit beta (Homo sapiens) (P63010 whole entry, looked up, the tested form may be a part, one chain of several): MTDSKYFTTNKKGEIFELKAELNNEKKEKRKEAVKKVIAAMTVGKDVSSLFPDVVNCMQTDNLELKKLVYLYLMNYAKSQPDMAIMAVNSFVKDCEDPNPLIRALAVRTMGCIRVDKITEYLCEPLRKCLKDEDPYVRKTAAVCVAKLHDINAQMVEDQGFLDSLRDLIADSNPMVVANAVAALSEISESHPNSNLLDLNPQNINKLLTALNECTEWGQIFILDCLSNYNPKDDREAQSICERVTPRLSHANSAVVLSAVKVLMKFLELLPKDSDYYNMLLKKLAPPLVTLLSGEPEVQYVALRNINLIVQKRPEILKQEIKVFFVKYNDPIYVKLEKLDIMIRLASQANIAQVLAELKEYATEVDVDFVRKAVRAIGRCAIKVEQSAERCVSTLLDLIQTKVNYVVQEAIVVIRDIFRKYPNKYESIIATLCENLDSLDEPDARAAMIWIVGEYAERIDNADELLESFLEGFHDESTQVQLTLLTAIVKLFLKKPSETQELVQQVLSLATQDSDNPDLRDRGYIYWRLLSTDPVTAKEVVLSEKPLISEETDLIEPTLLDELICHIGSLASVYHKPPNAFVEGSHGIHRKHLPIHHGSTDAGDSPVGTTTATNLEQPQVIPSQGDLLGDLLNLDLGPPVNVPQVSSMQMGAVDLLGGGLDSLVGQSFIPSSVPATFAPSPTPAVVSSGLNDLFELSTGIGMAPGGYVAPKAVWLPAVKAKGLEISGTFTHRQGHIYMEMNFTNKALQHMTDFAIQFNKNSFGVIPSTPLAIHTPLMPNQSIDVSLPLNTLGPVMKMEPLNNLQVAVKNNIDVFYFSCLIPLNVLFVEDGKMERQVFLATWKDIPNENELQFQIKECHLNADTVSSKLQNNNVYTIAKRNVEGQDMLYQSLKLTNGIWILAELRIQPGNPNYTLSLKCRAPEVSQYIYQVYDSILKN
# Sequence of Beta-adrenergic receptor kinase 1 (Homo sapiens) (P25098 whole entry, looked up): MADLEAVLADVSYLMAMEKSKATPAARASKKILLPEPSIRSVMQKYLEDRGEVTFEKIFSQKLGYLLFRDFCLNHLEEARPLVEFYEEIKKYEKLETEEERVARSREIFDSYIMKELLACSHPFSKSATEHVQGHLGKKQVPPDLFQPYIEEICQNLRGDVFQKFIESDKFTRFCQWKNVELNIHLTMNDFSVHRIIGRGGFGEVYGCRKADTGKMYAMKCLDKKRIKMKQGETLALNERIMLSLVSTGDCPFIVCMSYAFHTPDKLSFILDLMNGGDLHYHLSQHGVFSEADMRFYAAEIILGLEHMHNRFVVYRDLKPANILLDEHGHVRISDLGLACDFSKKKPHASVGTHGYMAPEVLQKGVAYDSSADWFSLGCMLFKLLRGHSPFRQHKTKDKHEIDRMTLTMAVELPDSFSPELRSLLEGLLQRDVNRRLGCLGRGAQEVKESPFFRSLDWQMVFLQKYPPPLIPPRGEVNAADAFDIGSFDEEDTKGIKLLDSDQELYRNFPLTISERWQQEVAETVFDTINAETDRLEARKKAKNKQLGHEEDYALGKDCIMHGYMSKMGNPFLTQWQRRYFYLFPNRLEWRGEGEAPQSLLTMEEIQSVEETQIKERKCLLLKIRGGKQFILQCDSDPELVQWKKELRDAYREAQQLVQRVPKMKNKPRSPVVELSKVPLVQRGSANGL
SMILES,percent of DMSO control GFP [1],GFP response vs DMSO [2],percent response of DMSO control [3],GFP response vs DMSO [4],"GFP response, % of DMSO [5]",double positive events [6] [%],vesicle binding response [6],inhibition [7],superoxide response (% of plate) [8],aptamer binding inhibition [9],response [10],inhibition [11],response [12],binding (% of control) [13],efflux inhibition (fraction of control) [14],inhibition [15],differentiation response [16]
CCn1cc(CN2N=C(C)CC2c2ccccc2)c(C)n1 (stereo not drawn),95.6% (inactive),120% (inactive),92.9% (inactive),116% (inactive),97.2% (inactive),60.6,87.5% (inactive),-7.25% (inactive),106% (inactive),3% (inactive),7.08% (inactive),-1.16% (inactive),1.03% (inactive),103% (inactive),-0.28 (inactive),3% (inactive),-29.6% (inactive)
COc1cc(C(=O)CCN2CCC(c3ccccc3)C2)cc(OC)c1OC (stereo not drawn),108% (inactive),97.7% (inactive),110% (inactive),95.9% (inactive),105% (inactive),57.9,131% (inactive),1.59% (inactive),117% (inactive),2% (inactive),2% (inactive),4.79% (inactive),-0.17% (inactive),100% (inactive),0.1 (inactive),0% (inactive),-10.4% (inactive)
Cc1ccnc(NS(=O)(=O)c2ccc(N)cc2)n1,102% (inactive),99.7% (inactive),106% (inactive),102% (inactive),111% (inactive),63.6,203% (inactive),19% (inactive),92.2% (inactive),-1% (inactive),5.51% (inactive),-0.12% (inactive),-1.12% (inactive),94% (inactive),-0.3 (inactive),-3% (inactive),1.28% (inactive)
Cc1ccc(-c2nn(-c3cccc(F)c3)cc2CN2CCN(c3ccccn3)CC2)o1,101% (inactive),107% (inactive),92% (inactive),123% (inactive),101% (inactive),54.2,2920% (inactive),0.94% (inactive),95.7% (inactive),5% (inactive),25.4% (inactive),5.48% (inactive),-6.07% (inactive),101% (inactive),0.37 (inactive),12% (inactive),-23.2% (inactive)
CC1=NN(C(=O)c2ccc(Br)cc2)C(O)(c2ccccc2)C1 (stereo not drawn),100% (inactive),96.6% (inactive),102% (inactive),109% (inactive),103% (inactive),64.3,165% (inactive),13.7% (inactive),86.9% (inactive),0% (inactive),5.99% (inactive),-5.19% (inactive),-3.1% (inactive),96.8% (inactive),0.36 (inactive),-9% (inactive),-4.57% (inactive)
c1ccc(SSc2ccccc2)cc1,105% (inactive),108% (inactive),118% (inactive),96.6% (inactive),103% (inactive),62.9,301% (inactive),-0.45% (inactive),93.6% (inactive),2% (inactive),1.12% (inactive),-24.5% (inactive),3.24% (inactive),93.5% (inactive),-0.04 (inactive),-6% (inactive),-2.69% (inactive)
COc1ccc2[nH]c(=O)c(CN(C(=O)c3ccco3)C(C)C)cc2c1,91.7% (inactive),148% (active),103% (inactive),83.6% (inactive),92.6% (inactive),72.1,221% (inactive),4.52% (inactive),108% (inactive),3% (inactive),-2.75% (inactive),-1.83% (inactive),-5.39% (inactive),101% (inactive),0.41 (inactive),9% (inactive),0% (inactive)
CN1CCCN(C(c2ccccc2)c2ccc(Cl)cc2)CC1 (stereo not drawn),97.1% (inactive),102% (inactive),103% (inactive),123% (inactive),120% (inactive),54.6,171% (inactive),39.8% (inactive),107% (inactive),-14% (inactive),29.3% (inactive),-13.9% (inactive),-5.79% (inactive),107% (inactive),0.04 (inactive),2% (inactive),-7.94% (inactive)
O=C(NC(=S)Nc1ccc(N2CCN(C(=O)c3ccccc3)CC2)cc1)c1cccs1,96.3% (inactive),126% (inactive),116% (inactive),77% (inactive),96.1% (inactive),51.4,106% (inactive),-4.21% (inactive),101% (inactive),0% (inactive),-15.7% (inactive),-3.24% (inactive),1.01% (inactive),107% (inactive),-0.28 (inactive),13% (inactive),-0.82% (inactive)
